Source: PubChem BioAssay (several laboratories)
aSyn 5UTR inh: 5' untranslated region of α-synuclein, MLPCN primary screen | 300,000 compounds, 0.82% hits | AID 1813 | inhibition, % (tested at 7.5 µM) | alpha-synuclein 5'UTR reporter, inhibitor activity; in the data active = inhibition above about 60%; inconclusive = no clear call, values can overlap the other calls;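 also: H4 neuroglioblastoma cells stably carrying SNCA 5'UTR luciferase fusion; 0% = DMSO wells and 100% = positive control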
Jurkat NFkB inh: inhibitors of the PMA/ionomycin-induced NF-kB reporter in Jurkat cells; PMA/ionomycin-induced NF-kB luciferase reporter, luminescence; inhibition, % at 4 µM; 330,000 compounds, 0.53% hits; AID 435003; in the data active = inhibition above about 50%
H9c2 TAG inh: reduces triacylglycerol accumulation in H9c2 cells; Nile Red lipid (TAG) fluorescence; cells loaded with 200 µM oleic acid; inhibition, % at 12.5 µM; 230,000 compounds, 0.66% hits;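 active = pattern-corrected inhibition of lipid staining of at least 50% with the nuclear-stain viability signal not falling by more than 50%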;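 also: 0% = DMSO wells and 100% = triacsin C control wells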
697 NFkB inh: inhibitors of the PMA/ionomycin-induced NF-kB reporter in 697 B cells | 697 B-cell NF-kB luciferase reporter, 16 h | inhibition, % at 4 µM | 330,000 compounds, 0.33% hits | AID 435022; in the data active = inhibition above about 35%
Gli-Sufu antag: antagonists of Gli-Sufu signaling; Sufu-KO-LIGHT fibroblasts, Gli luciferase reporter luminescence; 340,000 compounds, 0.74% hits; inhibition, % at 5 µM;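 active = inhibition above about 55%, limit read from the data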;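 also: 0% = DMSO-treated cells and 100% = wells with medium but no cells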
Shn3 inh set2: Schnurri-3 reporter inhibition in Clone20 osteoblasts; Clone20 osteoblast Shn3 3'UTR firefly luciferase, 24 h; inhibition, % at 12.5 µM; 360,000 compounds, 0.52% hits; AID 588674;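 active = mean inhibition of at least 75% with every replicate also reaching 75%; inconclusive = mean inhibition at least 75% but some replicate below; inactive = mean inhibition below 75%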;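 also: 0% = median of neutral control wells and 100% = pilot-screen positive control compound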
An asterisk follows results filed as active; ? = inconclusive; · = no result given. A selection: hits, their analogues and other compounds. The true share with any hit is near 2.3%.

SMILES	aSyn 5UTR inh	Jurkat NFkB inh	H9c2 TAG inh	697 NFkB inh	Gli-Sufu antag	Shn3 inh set2
Cc1nc(NC(=O)COC(=O)CCC(=O)c2cccs2)c(Cl)cc1Cl	-17	-3	·	0	22	-9
CC1CCN(c2ccc(-c3cccs3)nn2)CC1	102*	31	·	-14	10	55
CC1CN(S(=O)(=O)c2ccc(C(=O)Nc3nnc(-c4ccc5c(c4)CCCC5)o3)cc2)CC(C)O1 (stereo not drawn)	76*	6	0	-43	3	48
O=c1c2ccccc2ncn1Cc1ccc(Cl)cc1	5	2	5	12	-13	7
CN(C)Cc1ccccc1Sc1ccc2c(c1)CCCC2	104*	-3	4	-30	7	·
CC(C)NS(=O)(=O)c1ccc(NC(=O)CCc2ccccc2)cc1	10	-10	·	-40	0	-10
CN(C)CCCNc1cc(C(C)(C)C)nc2c(-c3ccc(Cl)cc3)cnn12	108*	49	130	2	-13	-43
COc1cccc(/C=N/NC(=O)c2cc(-c3cccn3C)n[nH]2)c1O	95*	35	·	4	9	73
O=C(N/N=C/c1ccc2c(c1)OCO2)c1cc(-c2ccccc2Cl)nc2ccccc12	22	-3	·	-30	1	13
CCN(CC)S(=O)(=O)c1ccc2c(c1)C(=NO)c1cc(S(=O)(=O)N(CC)CC)ccc1-2	115*	12	53*	-22	12	64
Cc1ccc2nc(Cl)c3nnnn3c2c1	-25	-5	82	-17	10	97*
O=C1/C(=C/c2ccccc2)Nc2ccccc21	-44	6	·	4	7	-12
Cc1ccc(-c2nc(CS(=O)CC(=O)NCc3ccc(F)cc3)c(C)o2)cc1 (stereo not drawn)	38	8	·	13	5	-17
CCOC(=O)N1CCN(c2ccnc3cc(Cl)ccc23)CC1	-1	8	·	19	43	20
NNC(=O)c1csc(COc2cc(Cl)cc(Cl)c2)n1	-18	12	-4	-5	-1	4
Cn1c(COc2ccccc2O)[n+](C)c2ccccc21	12	-7	·	-3	-2	-13
COc1ccc2oc(C(=O)Nc3ccc(C)cn3)c(C)c2c1	-124	-92	-5	-119	-98	-78
Cc1cccc2sc(N(CCCN(C)C)C(=O)CCc3ccccc3)nc12	62*	-1	·	-18	6	-7
Nc1ccc(C(=O)O)cc1S(=O)(=O)O	-1	4	5	22	0	-2
N#CCCn1cc(/C=N/O)c(-c2ccccc2)n1	·	2	·	7	-2	2
CCC1=Nc2cc(C(=O)NCCN3CCCC3)ccc2Sc2ccccc21	-32	-24	·	11	34	0
N#CC(C#N)=C1C=CC=CN1/C(=C\c1ccco1)C(=O)c1ccc(Br)cc1	·	·	·	·	16	90*
COc1ccc(/C=C\C(=O)NCC(=O)N/N=C/c2cccc(OC)c2O)cc1	-2	12	·	-6	-5	25
Cc1ccc(S(=O)(=O)c2ccc([N+](=O)[O-])cn2)cc1	-73	39	·	-55	6	95*
COc1ccc2nc(C)cc(N/N=C/c3cccc(OC)c3O)c2c1	100*	-23	31	1	19	11
SMILES	aSyn 5UTR inh	Jurkat NFkB inh	H9c2 TAG inh	697 NFkB inh	Gli-Sufu antag	Shn3 inh set2
Oc1ccc(CNc2ccccc2F)c2cccnc12	87*	-10	11	-40	4	75
CCCOC(=O)c1ccc(OCC(O)Cn2c(C)nc3ccccc32)cc1 (stereo not drawn)	-32	16	-36	-47	29	89*
CC1(C)Cc2c(sc3ncnc(NNC(=S)NCc4ccccc4)c23)CO1	87*	45	·	27	7	-7
CCC(C)(C)C1CCC2(CC1)NC(=O)N(CC(=O)NCCOc1ccccc1)C2=O (stereo not drawn)	·	-16	10	-15	0	29
Cc1cc(O)cc(O)c1/C=N/NC(=O)c1ccc2c(c1)OCCO2	·	·	-2	·	·	91*
CCOC(=O)C(C)Oc1cccc2c(=O)n(CC(=O)NCCc3ccccc3)ccc12 (stereo not drawn)	-17	-4	3	23	2	-13
COc1ccc2c(c1)/C(=C\c1cccc(/C=C3/C(=O)Nc4ccc(OC)cc43)n1)C(=O)N2	·	·	96	·	8	96*
Cc1cccc(C(=O)NC(C(=O)Nc2nc(-c3ccccn3)cs2)C(C)C)c1 (stereo not drawn)	81*	9	-2	-4	16	47
COc1ccc(OC)c(CNC(=O)c2ccc(C)c(NC(=O)C3=C(C)OCCS3)c2)c1	-3	27	·	1	-6	29
Cc1ccc(-c2nc(Nc3ccc(O)cc3)c3ccccc3n2)cc1	-29	-29	·	-15	7	15
